Screens (PubChem)
Shown are actives, neighbours in structure and some others; about 2.4% of the full set was active somewhere.
POLK inh: blocks human DNA polymerase kappa activity; Q9UBT6; purified Pol kappa, fluorescent DNA synthesis assay, 10 min; Potency, µM (top dose mostly 107 µM), for the others: top-dose activity, negative = inhibition, usual class: inhibitors; actives 0.53% (n = 400,000); AID 588579; also: % is scaled to controls: 0 for no effect and ±100 for the full control effect
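Readout: fluorescence, taken kinetically at 0 and 10 min. Conditions: 10 nM Pol kappa, 15 min RT compound preincubation, 50 nM substrate final. Controls: enzyme-free buffer wells.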
Pol eta inh: DNA polymerase eta (human) inhibition | Q9Y253 | recombinant Pol eta, fluorescent DNA replication assay | Potency, µM (highest dose often 114 µM), without a hit: at the top dose activity change, negative = inhibition, hits mostly inhibitors | actives 1.2% (n = 390,000) | AID 588591; also: % is scaled to controls: 0 for no effect and ±100 for the full control effect
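Pol eta (10 nM) was preincubated with compounds for 15 min at room temperature, after which fluorescent replication substrate (50 nM final) was added to start the reaction. Fluorescence was read kinetically at 0 and 10 min.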
Pol beta inh: DNA polymerase beta (human) inhibition. P06746. Pol beta primer extension/strand displacement, fluorescence kinetic. Potency, µM (highest dose often 114 µM), for inactives: at the highest dose activity change, negative = inhibition, actives largely listed as inhibitors. actives 1.3% (n = 340,000). AID 485314; also: % is scaled to controls: 0 for no effect and ±100 for the full control effect
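Enzyme-only controls used 10 nM Pol beta; buffer lacking enzyme served as negative control. Compound preincubated 15 min, then 50 nM substrate added; 0 and 10 min reads at room temperature.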
WRN helicase inh: inhibitors of human WRN helicase; actives 0.46% (n = 360,000); Q14191; Potency, µM (highest dose often 114 µM), without a hit: top-dose activity change, negative = inhibition, most hits filed as inhibitors; WRN helicase unwinding, fluorescent forked duplex, kinetic; also: % is scaled to controls: 0 for no effect and ±100 for the full control effect; nearly all actives have a fitted effect of over 55% in size
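Fluorescence dequenching readout, ex 525 nm/em 598 nm, kinetic mode: forked duplex DNA (100 nM final) with adjacent fluorophore and quencher unwound by WRN (20 nM final) with 2 mM ATP. Compound preincubation 15 min, room temperature.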
FEN1 inhibitor: human FEN1 inhibition | Recombinant FEN1 flap cleavage, fluorescence, 15 min | Potency, µM (doses to about 114 µM), for the others: at the highest dose activity change, negative = inhibition, hits mostly inhibitors | actives 0.35% (n = 390,000) | P39748 | AID 588795; also: % is scaled to controls: 0 for no effect and ±100 for the full control effect; nearly all actives have a fitted effect of over 65% in size
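Concentration–response screening of FEN1 (10 nM): 15 min compound preincubation at room temperature, reaction started with 50 nM substrate and read at 0 and 15 min. Corrected, normalized data were fitted by a four-parameter Hill equation.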
Pol iota inh: blocks human DNA polymerase iota activity. actives 1% (n = 390,000). AID 588590. Q9UNA4. Pol iota fluorescent replication assay, 10 min. Potency, µM (doses to about 115 µM), without a hit: top-dose activity, negative = inhibition, most hits filed as inhibitors
Target sequence (Q9UNA4 whole entry, looked up): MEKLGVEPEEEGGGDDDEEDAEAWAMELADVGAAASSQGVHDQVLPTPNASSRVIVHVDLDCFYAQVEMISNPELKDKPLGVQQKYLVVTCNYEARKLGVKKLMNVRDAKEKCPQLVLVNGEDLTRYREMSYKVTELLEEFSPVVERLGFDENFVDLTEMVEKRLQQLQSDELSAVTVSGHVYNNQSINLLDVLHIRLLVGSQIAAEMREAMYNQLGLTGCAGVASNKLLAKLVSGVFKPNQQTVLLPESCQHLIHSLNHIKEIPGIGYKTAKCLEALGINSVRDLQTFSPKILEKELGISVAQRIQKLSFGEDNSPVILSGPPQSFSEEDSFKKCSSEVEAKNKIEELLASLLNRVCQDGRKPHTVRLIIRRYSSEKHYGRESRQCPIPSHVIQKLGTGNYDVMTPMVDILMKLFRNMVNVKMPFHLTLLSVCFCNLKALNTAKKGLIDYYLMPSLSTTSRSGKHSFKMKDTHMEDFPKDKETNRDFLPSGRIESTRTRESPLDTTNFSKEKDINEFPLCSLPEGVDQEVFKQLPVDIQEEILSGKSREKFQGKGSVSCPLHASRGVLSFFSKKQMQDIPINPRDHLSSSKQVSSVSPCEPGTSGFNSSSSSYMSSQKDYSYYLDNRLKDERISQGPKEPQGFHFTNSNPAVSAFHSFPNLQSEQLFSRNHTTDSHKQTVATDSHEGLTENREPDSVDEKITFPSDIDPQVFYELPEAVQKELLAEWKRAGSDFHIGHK
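Pol iota at 10 nM preincubated 15 min with compounds at room temperature; reaction started with fluorescent substrate, 50 nM final. Fluorescence read kinetically at 0 and 10 min; buffer-only wells as negative control.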
The depositor's hits bear a star; ? = inconclusive; · = not tested or not shown; ! = not active in a repeat; [ ] = dose if it differs, or a comment. Calls follow the shape of the dose curve; as a rule, active = well fitted curve in the direction sought with a large enough effect; inconclusive = small, poorly fitted or top-dose-only effect, or another doubt; inactive = no such curve, though single readings can be large; an effect the other way counts as inactive or inconclusive. Potency is read from the fitted curve at half-maximal effect.

SMILES	POLK inh	Pol eta inh	Pol beta inh	WRN helicase inh	FEN1 inhibitor	Pol iota inh
O=C(Nc1nnc(SCc2cccnc2)s1)C1CC(=O)N(c2ccc(F)cc2)C1 (configuration not stated)	-9.0%	?	?	?	3.4%	?
CCn1c(C)nc2cc(C(=O)N/N=C/c3ccc(N4CCOCC4)cc3)ccc21	-16.6%	-18.0%	22.4µM*	-5.3%	-2.3%	?
Cc1cccn2c(=O)c3cc(S(=O)(=O)c4ccccc4)c(=N)n(Cc4ccc(F)cc4)c3nc12	2.7%	-18.1%	11.2%	1.2%	-17.4%	15.1%
O=C(CSc1nc2ccccc2c(=O)n1Cc1ccco1)NCc1ccccc1	-3.4%	11.7%	·	-5.5%[57.1 µM]	-9.8%	-9.1%
CCOC(=O)C1CCCN(C(=O)c2ccc(CS(=O)(=O)c3ccc(C)cc3)o2)C1 (configuration not stated)	-41.1%	17.8µM*	?	-24.7%	-1.9%	31.6µM*
COc1ccc(-c2oc3ccccc3c(=O)c2OCC(=O)O)cc1	-11.8%	3.1%	1.2%	4.7%	0.3%	34.7%
N[C@H](C(=O)N[C@@H]1C(=O)N2C(C(=O)O)=C(Cl)CS[C@@H]12)c1ccccc1	-8.4%[12 µM]	·	·	·	·	·
Nc1cccc2c1C(=O)N(C(=O)/C=C/c1cccc(F)c1)C2=O	-11.3%	?	13.9%	-22.1%[11.6 µM]	6.8%	?
O=C(c1ccc2c(=O)n(Cc3ccco3)c(=S)[nH]c2c1)N1CCN(Cc2ccc3c(c2)OCO3)CC1	?	·	·	·	?	89.1µM*
O=C(O)c1ccccc1-c1ccccc1C(=O)Nc1ccc2c(c1)oc(=O)c1ccccc12	·	5.2%	·	-24.5%	·	·
CCOC(=O)c1ccc(NC(=O)C(C)N(c2ccc(OCC)cc2)S(C)(=O)=O)cc1 (configuration not stated)	-3.8%	-19.0%	-13.9%	·	-4.7%	-1.4%
O=C(COC(=O)CC1CCCC1)Nc1cc2c(cc1Cl)C(=O)c1ccccc1C2=O	-20.6%	?	39.8µM*	-18.8%	7.2%	-14.9%
CCC(C)/C=C/C1=CC2=C(Cl)C(=O)C3(C)OC(=O)C(C(=O)C(C)C(C)O)C3C2=CO1 (configuration not stated)	79.4µM*	?	22.4µM*	-6.2%[11.6 µM]	-5.6%	?
Cc1cc(C(=O)O)ccc1-n1c(C)cc(/C=C(/C#N)C(=O)Nc2ccccc2)c1C	-9.4%	?	-5.3%	?	0.7%	79.4µM*
CCCCCN1CC(O)=C(c2nc3ccccc3[nH]2)C1=N	-7.7%	5.6%	31.6µM*	6.0%	1.0%	67.3%
Cc1ccc(NC(=O)c2cc(-c3cccs3)nc3ccccc23)nc1	-3.5%	-16.4%	?	-11.3%	-5.2%	-18.3%
N#CC1=C2SCN(c3ccccc3)CN2C(=O)CC1c1c(Cl)cccc1Cl (configuration not stated)	-60.1%	-9.6%	35.9%	0.8%	79.4µM*	89.1µM*!
CCc1nc2cccnc2n1-c1ccc(CC(=O)O)cc1	-23.5%	50.1µM*	-1.2%	-1.4%[11.6 µM]	-4.7%	64.4%
O=C(NCCCN1CCCC1=O)c1ccc2c(=O)n(Cc3ccco3)c(=S)[nH]c2c1	1.8%	-7.2%	31.6µM*	-6.8%	-2.5%	?
C[C@@H]1C(=O)O[C@@H]1[C@@H](C)CO[Si](c1ccccc1)(c1ccccc1)C(C)(C)C	-12.0%	·	·	·	-7.4%	16.6%
CCOC(=O)c1cnn(-c2nc(SC)nc3sc4c(c23)CCC4)c1N	-15.1%	?	10µM*	-7.6%	-3.3%	?
CCc1cc[n+](CC(=O)c2ccc(F)cc2)cc1C(=O)O	4.1%	·	·	·	2.1%	13.8%
Cc1cccc(OCc2nc(CC(=O)Nc3ccc(Cl)cc3)cs2)c1	-3.2%	6.3%	-2.5%	·	-1.3%	24.1%
O=C(N/N=C/c1cc(O)ccc1Br)c1cccnc1	-17.0%	-0.9%	-11.0%	-12.5%	-6.5%	-1.1%
CS(=O)(=O)c1ccc(C(=O)OCC(=O)NCc2cccs2)cc1[N+](=O)[O-]	-11.7%	44.7µM*	·	-7.9%[11.6 µM]	-0.4%	?
SMILES	POLK inh	Pol eta inh	Pol beta inh	WRN helicase inh	FEN1 inhibitor	Pol iota inh
O=C(O)c1ccc(N/N=C/c2cc3cc4c(cc3nc2Cl)OCCO4)cc1	-27.7%	44.7µM*	-12.3%	-25.0%	?	?
COc1cccc(C(=O)Oc2ccc(/C=N/Nc3ccc(C(=O)O)cc3)cc2OC)c1	3.2%	-4.2%	28.1%	-8.0%[57.1 µM]	2.0%	-10.5%
Cc1ccc2c(c1)c1nnc(SCC(=O)Nc3cccc(Cl)c3C)nc1n2CC(=O)O	-16.5%	79.4µM*	22.4µM*	?	-12.9%	-1.1%
NC(=O)[C@H]1CC2(CC(c3cccc(NC(=O)[C@H]4CCC(=O)N4)c3)=NO2)CN1C(=O)c1ccccc1 (some centres not stated)	-8.0%	-8.8%	-24.9%	-6.7%[11.6 µM]	79.4µM*	?
CC(=O)Nc1ccc(Sc2ccc([N+](=O)[O-])o2)cc1	-23.1%	31.6µM*	·	-11.0%	3.1%	?
C#CCOCCOCCOCCNc1nc(N2CCN(C(=O)CCCCCCCCCCNC(=O)[C@H](CCCCN)n3cc(C)nn3)CC2)nc(N2CCN(C(=O)CCCCCCCCCCNC(=O)[C@H](CCCN=C(N)N)n3cc(C[C@@H](C)CC)nn3)CC2)n1	?	?	·	44.7µM*	22.4µM*	?
C#CCOCCOCCOCCNc1nc(N2CCN(C(=O)[C@H]([C@@H](C)CC)n3cc([C@@H](N)CC(C)C)nn3)CC2)nc(N2CCN(C(=O)[C@H](CCCCN)n3cc([C@@H](N)C(C)CC)nn3)CC2)n1 (some centres not stated)	0.0%	-11.1%	1.9%	4.2%	-2.5%	?
Cc1nn(-c2ccccc2)c(C)c1/C=N/NC(=O)c1cc(-c2ccc(Cl)s2)[nH]n1	-20.5%	-3.2%	-0.9%	0.2%	-8.8%	-5.7%
C[C@](N)(Cc1ccc(O)cc1)C(=O)O	3.2%[60.1 µM]	-5.4%[57.1 µM]	0.0%[57.1 µM]	·	-4.7%[57.1 µM]	?
O=C(O)CCN1C(=O)C2CCCCC2C1=O (configuration not stated)	5.1%	-7.9%	31.2%	10.9%	9.5%	2.7%
CC1=CC(=O)c2ccccc2C1=O	8.9%	?	-1.1%	6.9%	1.3%	?
CN(C)CCCNc1cc(N2CCN(C)CC2)ncn1	-2.2%	·	·	·	13.9%	4.1%
COc1cc(/C=C2/SC(=O)NC2=O)ccc1Oc1ccc([N+](=O)[O-])cc1[N+](=O)[O-]	0.0%	50.1µM*	70.8%	-6.1%[11.6 µM]	?	?
COC1=CC(=O)C=C(OC)C1=O	-7.4%	-12.4%	·	44.7µM*	?	?
Cc1cc(C)c2c(=O)[nH]c(SCC(=O)c3ccc(C)c(C)c3)nc2n1	-8.6%	-11.3%	17.8µM*	-10.5%	2.7%	81.9%
O=C1/C(=C\c2ccncc2)SC(=S)N1C1CCCCC1	-7.5%	-16.3%	79.4µM*	0.5%	-2.3%	4.2%
CCOc1ccc(C(=O)Nc2nnc(S(=O)(=O)N(CC)c3ccccc3C)s2)cc1	-8.4%	-14.3%	-3.3%	·	0.9%	4.8%
Nc1c(C(=O)NCCc2ccccc2)nnn1CC(=O)Nc1ccc(Cl)cc1	-28.4%	-6.7%	?	·	-14.2%	79.4µM*
Cc1ccccc1/C=N/n1c(-c2cc(-c3ccccc3)n[nH]2)n[nH]c1=S	-0.3%	-2.1%	?	-24.9%	3.4%	3.2%
CCOC(=O)C1=C(C)N=c2s/c(=C/c3ccco3)c(=O)n2C1c1cccc(OC)c1 (configuration not stated)	-27.4%	?	31.6µM*	-23.1%	7.8%	?
Cc1cccc(NC(=O)CSc2cn(CC(=O)N3CCOCC3)c3ccccc23)c1	-8.6%	-25.2%	1.4%	·	-1.2%	19.7%
Cc1ccc(NS(=O)(=O)c2cc([N+](=O)[O-])ccc2NNC(=S)Nc2cc(C)ccc2C)c(C)c1	-0.2%	-10.1%	2.2%	-22.7%	-15.9%	2.5%
